# Laboratory results published in paper PMC7826789 (International Journal of Molecular Sciences, 2021).
# Assays:
# [1] = test system: MAPK1
# [2] = test system: MAPK3
# [3] = test system: MAPK7
# [4] = test system: MAPK8
# [5] = test system: MARK3
# [6] = test system: MELK
# [7] = test system: MINK1
# [8] = test system: MKNK1
# [9] = test system: MKNK2
# [10] = test system: MLCK
# [11] = test system: MSK1
# [12] = test system: MTOR
# [13] = test system: MUSK
# [14] = test system: MYLK
# [15] = test system: NEK2
# [16] = test system: NEK3
smiles,measurement,setting,value
Cc1cnc(Nc2ccc(F)cc2Cl)nc1-c1c[nH]c(C(=O)N[C@H](CO)c2cccc(Cl)c2)c1 [Vertex 11e],Kinases covered,[1],MAPK1
same,Kinases covered,[2],MAPK3
O=C1Nc2ccc(I)cc2C1=Cc1cc(Br)c(O)c(Br)c1 [GW305074X],Kinases covered,[2],MAPK3
CCOc1cc(N2CCC(O)CC2)ccc1Nc1ncc2c(n1)N(C)c1ccccc1C(=O)N2C [XMD8-92],Kinases covered,[3],MAPK7
CCOc1cc(C(=O)N2CCC(N3CCN(C)CC3)CC2)ccc1Nc1ncc2c(n1)N(C1CCCC1)c1ccccc1C(=O)N2C [ERK5-IN-1],Kinases covered,[3],MAPK7
CN(C)C/C=C/C(=O)Nc1ccc(C(=O)Nc2cccc(Nc3ncc(Cl)c(-c4c[nH]c5ccccc45)n3)c2)cc1 [THZ1],Kinases covered,[4],MAPK8
FC1=CC(C3=NC2=CC(OC)=C(OC)C=C2C(N[C@H]4[C@H]([C@](C)(O)C)CNC4)=N3)=C(O)C=C1.Cl.Cl [CCT241533],Kinases covered,[5],MARK3
CC(C)COC(=O)c1ccc2c(c1)/C(=C/Nc1ccc(S(N)(=O)=O)cc1)C(=O)N2 [GW416981X],Kinases covered,[6],MELK
NS(=O)(=O)c1ccc(N/N=C2\C(=O)Nc3ccc(C(=O)NCCc4c[nH]cn4)cc32)cc1 [GW300660X],Kinases covered,[6],MELK
Cc1ccc(-c2cc(-c3c[nH]nc3-c3ccccn3)ccn2)cc1 [GW684088],Kinases covered,[7],MINK1
COc1cc2ncnc(Nc3ccc(F)c(Cl)c3)c2cc1O[C@H]1CC[C@H](N)CC1 [BIBW3133BS],Kinases covered,[8],MKNK1
CCCc1cc(N2CCCN(C)CC2)nc2sc3c(N)ncnc3c12 [BI00604564],Kinases covered,[9],MKNK2
CNc1nc(Nc2ccc(C(=O)N3CCOCC3)cc2OC)nc2[nH]cc(Cl)c12 [JH-II-127],Kinases covered,[10],MLCK
CCn1c(-c2nonc2N)nc2cncc(CNC3CCNCC3)c21 [SB-747651A],Kinases covered,[11],MSK1
COc1ccc(-c2cc3c(C)nc(N)nc3n([C@H]3CC[C@H](O)CC3)c2=O)cn1 [PFE-PKIS 40],Kinases covered,[12],MTOR
COc1ccc(-c2cc3c(C)nc(N)nc3n([C@H]3CC[C@H](OCCO)CC3)c2=O)cn1 [PFE-PKIS 29],Kinases covered,[12],MTOR
Nc1ncnc2occ(-c3ccc(NC(=O)Nc4cc(C(F)(F)F)ccc4F)cc3)c12 [GW770249X],Kinases covered,[13],MUSK
CNC(=O)c1c(F)cccc1Nc1nc(Nc2cc3c(cc2OC)CCN3C(=O)CN(C)C)nc2[nH]ccc12 [GSK1838705],Kinases covered,[14],MYLK
C[C@@H](Oc1cc(-n2cnc3ccc(CN4CCN(C)CC4)cc32)sc1C(N)=O)c1ccccc1C(F)(F)F [GSK461364],Kinases covered,[15],NEK2
C[C@@H](Oc1cc(-n2cnc3ccc(OC4CCN(C)CC4)cc32)sc1C(N)=O)c1ccccc1Cl [GSK579289A],Kinases covered,[15],NEK2
CC(C)C(=O)N[C@@H]1CCN(C(=O)Nc2nc3c(s2)-c2nc(-c4ccccc4Cl)ncc2CC3)C1 [BI00047804],Kinases covered,[16],NEK3
